Results taken from the supplement of paper PMC10849652.
About 8,800 targets were measured; listed, in parts, are those with a hit and a random draw of the rest. About 0.5% of all pairs of compound and target were hits.

Legend:
Experiment in all cases: log2 fold change, soluble protein after heating vs DMSO (PISA); higher = thermal stabilisation; K562 lysate, 10 uM; active = over 0.2 and 3.5 SD of the protein, either way, in both replicates (recomputed)
lapatinib = compound: CS(=O)(=O)CCNCc1ccc(-c2ccc3ncnc(Nc4ccc(OCc5cccc(F)c5)c(Cl)c4)c3c2)o1 [lapatinib]
In short: (§1)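 Log-two fold change in thermal stability relative to solvent controls is reported from duplicates. For each sample, crude K562 extract from dounce-homogenised pellets in PBS pH 7.4 with 1 mM MgCl2, at 1 mg/mL protein, was treated with 10 μM compound for 30 min. Aliquots heated for 3 min across 48°C-58°C were pooled, brought to 0.5% NP-40 at 4°C and cleared at 21,000xg for 90 min. The supernatant was quantified by TMTpro 16plex LC-MS/MS with channel sums equalised.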

pictilisib = compound: CS(=O)(=O)N1CCN(Cc2cc3nc(-c4cccc5[nH]ncc45)nc(N4CCOCC4)c3s2)CC1 [pictilisib]
In short: as §1

crizotinib = compound: C[C@@H](Oc1cc(-c2cnn(C3CCNCC3)c2)cnc1N)c1c(Cl)ccc(F)c1Cl [crizotinib]
In short: as §1

[1] = compound: C[C@H](C1=CC=C(C=C1)C(=O)NC2=C3C=CNC3=NC=C2)N
In short: as §1

duvelisib = compound: C[C@H](Nc1ncnc2nc[nH]c12)c1cc2cccc(Cl)c2c(=O)n1-c1ccccc1 [duvelisib]
In short: as §1

gandotinib = compound: Cc1cc(Nc2cc(CN3CCOCC3)c3nc(C)c(Cc4ccc(Cl)cc4F)n3n2)n[nH]1 [gandotinib]
In short: as §1

tozasertib = compound: Cc1cc(Nc2cc(N3CCN(C)CC3)nc(Sc3ccc(NC(=O)C4CC4)cc3)n2)n[nH]1 [tozasertib]
In short: as §1

doramapimod = compound: Cc1ccc(-n2nc(C(C)(C)C)cc2NC(=O)Nc2ccc(OCCN3CCOCC3)c3ccccc23)cc1 [doramapimod]
In short: as §1

bafetinib = compound: Cc1ccc(NC(=O)c2ccc(CN3CC[C@H](N(C)C)C3)c(C(F)(F)F)c2)cc1Nc1nccc(-c2cncnc2)n1 [bafetinib]
In short: as §1

[2] = compound: Cc1cccc(CC(=O)N2CCc3c2ccc(-c2cn(C)c4ncnc(N)c24)c3F)n1
In short: as §1

Sequence of UniProt Q8TDD1 (Q8TDD1 whole entry, looked up): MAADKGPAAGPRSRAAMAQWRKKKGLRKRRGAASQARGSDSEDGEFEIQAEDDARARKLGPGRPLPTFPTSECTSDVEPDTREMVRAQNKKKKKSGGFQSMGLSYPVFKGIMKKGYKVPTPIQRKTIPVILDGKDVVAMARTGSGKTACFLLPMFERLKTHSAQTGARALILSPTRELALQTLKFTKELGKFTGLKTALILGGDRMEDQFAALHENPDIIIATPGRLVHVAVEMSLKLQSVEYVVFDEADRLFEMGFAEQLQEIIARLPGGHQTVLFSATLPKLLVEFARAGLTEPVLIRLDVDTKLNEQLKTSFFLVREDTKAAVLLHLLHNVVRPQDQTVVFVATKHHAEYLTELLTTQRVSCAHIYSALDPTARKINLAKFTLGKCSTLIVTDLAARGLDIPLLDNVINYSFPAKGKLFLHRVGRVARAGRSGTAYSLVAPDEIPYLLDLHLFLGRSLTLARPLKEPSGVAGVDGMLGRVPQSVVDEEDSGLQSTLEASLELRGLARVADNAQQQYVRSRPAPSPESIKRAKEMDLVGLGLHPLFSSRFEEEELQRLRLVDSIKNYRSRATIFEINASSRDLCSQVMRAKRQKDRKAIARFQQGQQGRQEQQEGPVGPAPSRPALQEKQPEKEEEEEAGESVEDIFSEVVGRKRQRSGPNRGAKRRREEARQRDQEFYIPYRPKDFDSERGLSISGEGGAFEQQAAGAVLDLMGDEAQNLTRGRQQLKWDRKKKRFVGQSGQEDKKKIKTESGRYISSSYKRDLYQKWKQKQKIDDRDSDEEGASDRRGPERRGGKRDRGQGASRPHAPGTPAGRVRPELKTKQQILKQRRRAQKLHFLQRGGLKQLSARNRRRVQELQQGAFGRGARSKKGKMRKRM
Sequence of UniProt P50570 (P50570 whole entry, looked up): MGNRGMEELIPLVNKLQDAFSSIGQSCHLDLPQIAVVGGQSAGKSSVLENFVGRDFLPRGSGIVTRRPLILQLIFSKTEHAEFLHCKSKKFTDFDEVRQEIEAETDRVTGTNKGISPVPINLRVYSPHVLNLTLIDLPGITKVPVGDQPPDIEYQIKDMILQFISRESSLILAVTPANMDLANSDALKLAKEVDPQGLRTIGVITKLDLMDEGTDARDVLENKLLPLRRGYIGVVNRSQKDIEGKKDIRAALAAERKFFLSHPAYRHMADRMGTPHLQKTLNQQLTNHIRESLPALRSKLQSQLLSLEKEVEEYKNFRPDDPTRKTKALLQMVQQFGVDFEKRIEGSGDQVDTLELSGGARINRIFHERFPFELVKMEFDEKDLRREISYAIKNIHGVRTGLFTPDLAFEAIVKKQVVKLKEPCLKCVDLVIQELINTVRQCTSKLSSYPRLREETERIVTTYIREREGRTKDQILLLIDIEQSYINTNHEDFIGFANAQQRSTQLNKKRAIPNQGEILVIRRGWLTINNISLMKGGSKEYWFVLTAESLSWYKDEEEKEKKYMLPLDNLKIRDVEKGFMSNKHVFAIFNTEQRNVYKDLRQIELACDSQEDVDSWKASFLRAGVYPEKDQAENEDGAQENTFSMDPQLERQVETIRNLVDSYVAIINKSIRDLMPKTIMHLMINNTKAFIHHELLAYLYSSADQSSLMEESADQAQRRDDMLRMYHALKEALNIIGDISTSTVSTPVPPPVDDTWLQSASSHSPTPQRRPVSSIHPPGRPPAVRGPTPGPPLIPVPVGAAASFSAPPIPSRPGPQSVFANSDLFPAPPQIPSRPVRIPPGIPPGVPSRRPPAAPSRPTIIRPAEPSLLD
Sequence of UniProt Q9H4E7 (Q9H4E7 whole entry, looked up): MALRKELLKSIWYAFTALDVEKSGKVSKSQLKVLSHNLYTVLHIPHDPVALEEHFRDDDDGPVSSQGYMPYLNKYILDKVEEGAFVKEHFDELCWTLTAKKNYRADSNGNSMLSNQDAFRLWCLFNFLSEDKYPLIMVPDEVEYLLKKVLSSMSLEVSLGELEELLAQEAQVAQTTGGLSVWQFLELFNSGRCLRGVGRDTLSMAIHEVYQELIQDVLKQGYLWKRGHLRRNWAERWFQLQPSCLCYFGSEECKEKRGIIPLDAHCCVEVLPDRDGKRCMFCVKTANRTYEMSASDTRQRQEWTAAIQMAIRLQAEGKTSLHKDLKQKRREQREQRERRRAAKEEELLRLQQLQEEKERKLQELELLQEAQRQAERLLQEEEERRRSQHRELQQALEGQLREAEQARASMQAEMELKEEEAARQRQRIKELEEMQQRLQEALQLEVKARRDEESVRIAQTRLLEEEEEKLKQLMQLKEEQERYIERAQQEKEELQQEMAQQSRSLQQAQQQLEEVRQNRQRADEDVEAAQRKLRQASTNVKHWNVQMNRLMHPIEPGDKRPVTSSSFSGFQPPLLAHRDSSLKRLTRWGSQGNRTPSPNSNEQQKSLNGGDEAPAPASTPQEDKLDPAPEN
Sequence of UniProt O15111 (O15111 whole entry, looked up): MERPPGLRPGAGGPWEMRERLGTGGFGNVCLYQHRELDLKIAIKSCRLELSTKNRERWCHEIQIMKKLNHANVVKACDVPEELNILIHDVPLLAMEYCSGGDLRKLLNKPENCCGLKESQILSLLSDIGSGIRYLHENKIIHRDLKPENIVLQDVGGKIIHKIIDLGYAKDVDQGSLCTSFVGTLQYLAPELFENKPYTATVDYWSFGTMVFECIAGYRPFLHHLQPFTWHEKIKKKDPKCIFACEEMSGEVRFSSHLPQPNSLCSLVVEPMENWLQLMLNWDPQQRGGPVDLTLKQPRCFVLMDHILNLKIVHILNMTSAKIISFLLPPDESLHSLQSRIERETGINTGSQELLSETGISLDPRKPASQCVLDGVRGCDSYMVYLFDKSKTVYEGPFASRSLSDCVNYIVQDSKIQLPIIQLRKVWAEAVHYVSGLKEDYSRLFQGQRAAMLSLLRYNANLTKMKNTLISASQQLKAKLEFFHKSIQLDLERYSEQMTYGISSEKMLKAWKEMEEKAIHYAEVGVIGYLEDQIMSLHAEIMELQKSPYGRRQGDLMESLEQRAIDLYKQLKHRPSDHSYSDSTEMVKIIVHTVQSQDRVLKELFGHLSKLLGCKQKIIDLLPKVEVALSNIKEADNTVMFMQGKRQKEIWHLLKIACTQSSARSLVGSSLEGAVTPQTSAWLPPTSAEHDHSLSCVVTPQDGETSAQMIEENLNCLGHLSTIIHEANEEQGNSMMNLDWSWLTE
Sequence of UniProt Q9UHI6 (Q9UHI6 whole entry, looked up): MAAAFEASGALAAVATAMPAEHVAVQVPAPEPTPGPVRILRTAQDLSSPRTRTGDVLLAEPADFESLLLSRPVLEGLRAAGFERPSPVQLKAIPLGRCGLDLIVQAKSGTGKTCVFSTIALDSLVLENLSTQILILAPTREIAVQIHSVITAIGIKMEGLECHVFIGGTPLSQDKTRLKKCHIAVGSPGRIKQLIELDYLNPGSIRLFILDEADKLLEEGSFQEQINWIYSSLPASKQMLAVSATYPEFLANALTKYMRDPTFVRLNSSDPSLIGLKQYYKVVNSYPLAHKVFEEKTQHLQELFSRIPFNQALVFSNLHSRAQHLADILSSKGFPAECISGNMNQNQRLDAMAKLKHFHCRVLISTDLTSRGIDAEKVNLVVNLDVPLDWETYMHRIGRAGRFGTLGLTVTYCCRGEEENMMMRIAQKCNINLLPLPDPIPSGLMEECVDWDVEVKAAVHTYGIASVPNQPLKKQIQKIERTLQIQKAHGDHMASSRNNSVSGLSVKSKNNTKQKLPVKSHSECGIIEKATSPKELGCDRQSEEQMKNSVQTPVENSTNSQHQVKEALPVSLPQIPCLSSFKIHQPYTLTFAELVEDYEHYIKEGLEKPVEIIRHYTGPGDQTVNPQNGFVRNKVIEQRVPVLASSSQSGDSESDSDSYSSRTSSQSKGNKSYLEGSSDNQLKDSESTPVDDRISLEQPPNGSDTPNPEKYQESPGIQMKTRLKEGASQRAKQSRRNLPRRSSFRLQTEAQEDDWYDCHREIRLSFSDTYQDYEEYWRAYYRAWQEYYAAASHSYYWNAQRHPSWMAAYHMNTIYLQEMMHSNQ
Sequence of UniProt P29373 (P29373 whole entry, looked up): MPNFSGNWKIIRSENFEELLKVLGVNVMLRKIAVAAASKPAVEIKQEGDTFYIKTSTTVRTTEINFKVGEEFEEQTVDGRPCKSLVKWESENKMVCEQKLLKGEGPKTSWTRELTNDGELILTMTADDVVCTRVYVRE
Sequence of UniProt O00148 (O00148 whole entry, looked up): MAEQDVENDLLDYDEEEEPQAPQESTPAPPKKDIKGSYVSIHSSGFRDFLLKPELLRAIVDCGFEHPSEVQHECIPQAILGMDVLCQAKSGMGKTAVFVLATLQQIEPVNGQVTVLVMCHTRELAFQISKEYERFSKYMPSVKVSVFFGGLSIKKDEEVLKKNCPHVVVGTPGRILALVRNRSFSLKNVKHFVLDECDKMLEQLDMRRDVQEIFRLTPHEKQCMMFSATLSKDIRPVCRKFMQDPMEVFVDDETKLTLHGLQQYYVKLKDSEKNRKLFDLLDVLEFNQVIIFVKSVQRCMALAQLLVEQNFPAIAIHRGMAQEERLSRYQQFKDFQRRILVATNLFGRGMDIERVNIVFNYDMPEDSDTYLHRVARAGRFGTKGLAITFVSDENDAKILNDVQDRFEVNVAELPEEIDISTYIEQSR
Sequence of UniProt P41240 (P41240 whole entry, looked up): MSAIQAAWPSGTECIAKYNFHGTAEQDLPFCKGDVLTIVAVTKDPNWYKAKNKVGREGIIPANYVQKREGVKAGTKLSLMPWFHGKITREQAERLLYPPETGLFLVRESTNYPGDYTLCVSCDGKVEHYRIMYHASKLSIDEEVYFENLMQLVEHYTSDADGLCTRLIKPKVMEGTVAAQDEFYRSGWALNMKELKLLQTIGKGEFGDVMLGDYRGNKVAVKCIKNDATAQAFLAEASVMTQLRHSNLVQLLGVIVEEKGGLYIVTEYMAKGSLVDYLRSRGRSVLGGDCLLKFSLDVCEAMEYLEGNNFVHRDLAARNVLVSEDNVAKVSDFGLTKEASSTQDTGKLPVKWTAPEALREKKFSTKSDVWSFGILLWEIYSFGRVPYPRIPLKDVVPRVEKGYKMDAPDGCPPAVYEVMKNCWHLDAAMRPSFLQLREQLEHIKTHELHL
Sequence of UniProt Q8WXC6 (Q8WXC6 whole entry, looked up): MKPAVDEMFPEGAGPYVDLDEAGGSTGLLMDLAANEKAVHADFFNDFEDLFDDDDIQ

Target | log2 fold change (lapatinib) | log2 fold change (pictilisib) | log2 fold change (crizotinib) | log2 fold change [1] | log2 fold change (duvelisib) | log2 fold change (gandotinib) | log2 fold change (tozasertib) | log2 fold change (doramapimod) | log2 fold change (bafetinib) | log2 fold change [2]
DDX54 isoform 2 (UniProt Q8TDD1) | -0.03 (inactive) | 0.075 (inactive) | -0.057 (inactive) | -0.025 (inactive) | 0.025 (inactive) | 0.01 (inactive) | 0.035 (inactive) | 0.019 (inactive) | 0.11 (inactive) | 0.101 (inactive)
DIAPH1 (UniProt O60610) | -0.007 (inactive) | 0.014 (inactive) | 0.004 (inactive) | 0.06 (inactive) | -0.006 (inactive) | -0.063 (inactive) | 0.004 (inactive) | -0.003 (inactive) | -0.001 (inactive) | -0.021 (inactive)
CSNK1G3 isoform 4 (UniProt Q9Y6M4) | -0.035 (inactive) |  |  |  |  |  |  |  |  | 
DENND6A (UniProt Q8IWF6) | -0.077 (inactive) | -0.079 (inactive) | 0.028 (inactive) | -0.013 (inactive) | -0.022 (inactive) | -0.006 (inactive) | -0.038 (inactive) | 0.054 (inactive) | -0.099 (inactive) | 0.086 (inactive)
COMT (UniProt P21964) | -0.006 (inactive) | -0.007 (inactive) | 0.019 (inactive) | -0.052 (inactive) | -0.015 (inactive) | -0.008 (inactive) | -0.008 (inactive) | 0.038 (inactive) | 0.012 (inactive) | 0.01 (inactive)
CHUK (UniProt O15111) | 0.001 (inactive) | -0.031 (inactive) | -0.067 (inactive) | 0.112 (inactive) | 0.036 (inactive) | -0.067 (inactive) | 0.024 (inactive) | 0.008 (inactive) | -0.001 (inactive) | -0.048 (inactive)
CKM (UniProt P06732) | -0.041 (inactive) | -0.035 (inactive) | -0.13 (inactive) | -0.431 (active) | 0.087 (inactive) | 0.096 (inactive) | -0.078 (inactive) | -0.019 (inactive) | -0.023 (inactive) | 0.113 (inactive)
DCP1A (UniProt Q9NPI6) | -0.015 (inactive) | -0.015 (inactive) | -0.042 (inactive) | -0.008 (inactive) | 0.023 (inactive) | 0.003 (inactive) | -0.03 (inactive) | -0.031 (inactive) | 0.043 (inactive) | 0.089 (inactive)
CMPK2 (UniProt Q5EBM0) | 0.065 (inactive) | 0 (inactive) | 0.007 (inactive) | -0.074 (inactive) | 0.043 (inactive) | 0.008 (inactive) | 0.018 (inactive) | -0.01 (inactive) | -0.061 (inactive) | 0.056 (inactive)
CORO1A (UniProt P31146) | -0.018 (inactive) | -0.058 (inactive) | -0.008 (inactive) | -0.069 (inactive) | 0.038 (inactive) | 0.037 (inactive) | 0.089 (inactive) | 0.009 (inactive) | -0.028 (inactive) | -0.001 (inactive)
COTL1 (UniProt Q14019) | 0.007 (inactive) | 0.016 (inactive) | 0.045 (inactive) | 0.245 (inactive) | -0.009 (inactive) | -0.062 (inactive) | 0.024 (inactive) | -0.044 (inactive) | 0.102 (inactive) | -0.122 (inactive)
DNM2 (UniProt P50570) | -0.003 (inactive) | 0.022 (inactive) | -0.013 (inactive) | 0.021 (inactive) | -0.007 (inactive) | -0.076 (inactive) | 0.001 (inactive) | 0.033 (inactive) | -0.011 (inactive) | 0.035 (inactive)
DDX39A (UniProt O00148) | -0.004 (inactive) | 0.021 (inactive) | 0.006 (inactive) | -0.022 (inactive) | 0.004 (inactive) | -0.104 (inactive) | -0.008 (inactive) | -0.046 (inactive) | -0.004 (inactive) | 0.093 (inactive)
CNOT4 isoform 6 (UniProt O95628) | 0.039 (inactive) | -0.06 (inactive) | 0.146 (inactive) | -0.093 (inactive) | -0.011 (inactive) | 0.075 (inactive) | -0.027 (inactive) | -0.234 (active) | -0.054 (inactive) | 0.028 (inactive)
CMSS1 (UniProt Q9BQ75) | 0.012 (inactive) | 0.016 (inactive) | -0.021 (inactive) | 0.176 (inactive) | -0.001 (inactive) | -0.086 (inactive) | 0.009 (inactive) | 0.015 (inactive) | -0.026 (inactive) | -0.015 (inactive)
CSNK1A1 (UniProt P48729) | -0.099 (inactive) | 0.084 (inactive) | -0.049 (inactive) | 0.084 (inactive) | -0.034 (inactive) | -0.077 (inactive) | -0.068 (inactive) | 0.027 (inactive) | 0 (inactive) | -0.01 (inactive)

Target | log2 fold change (lapatinib) | log2 fold change (pictilisib) | log2 fold change (crizotinib) | log2 fold change [1] | log2 fold change (duvelisib) | log2 fold change (gandotinib) | log2 fold change (tozasertib) | log2 fold change (doramapimod) | log2 fold change (bafetinib) | log2 fold change [2]
CSK (UniProt P41240) | -0.022 (inactive) | -0.017 (inactive) | 0.259 (inactive) | -0.075 (inactive) | -0.026 (inactive) | 0.377 (inactive) | 0.098 (inactive) | -0.005 (inactive) | 0.41 (inactive) | 0 (inactive)
CSNK2A1, A0A2R8Y4D6 | -0.132 (inactive) |  |  |  |  |  |  |  |  | 
CXorf38 (UniProt Q8TB03) | -0.05 (inactive) | -0.017 (inactive) | -0.019 (inactive) | -0.039 (inactive) | 0.013 (inactive) | 0.037 (inactive) | 0.037 (inactive) | 0.013 (inactive) | -0.018 (inactive) | -0.033 (inactive)
DEF6 (UniProt Q9H4E7) | -0.021 (inactive) | 0.057 (inactive) | -0.095 (inactive) | -0.049 (inactive) | 0.013 (inactive) | 0.032 (inactive) | 0.009 (inactive) | 0 (inactive) | 0.151 (inactive) | 0.188 (inactive)
DDX20 (UniProt Q9UHI6) | -0.041 (inactive) | 0.024 (inactive) | -0.088 (inactive) | 0.029 (inactive) | 0.008 (inactive) | -0.137 (inactive) | -0.065 (inactive) | 0.015 (inactive) | -0.016 (inactive) | 0.054 (inactive)
DFFB (UniProt O76075) | 0.003 (inactive) | -0.016 (inactive) | 0.023 (inactive) | 0.003 (inactive) | -0.008 (inactive) | 0.015 (inactive) | 0.049 (inactive) | -0.07 (inactive) | -0.028 (inactive) | -0.021 (inactive)
CXXC1 isoform 2 (UniProt Q9P0U4) | -0.024 (inactive) | 0.107 (inactive) | -0.089 (inactive) | 0.058 (inactive) | 0.154 (inactive) | -0.046 (inactive) | -0.028 (inactive) | 0.018 (inactive) | -0.047 (inactive) | 0.005 (inactive)
CRABP2 (UniProt P29373) | -0.008 (inactive) | -0.026 (inactive) | -0.025 (inactive) | 0.041 (inactive) | -0.056 (inactive) | 0.091 (inactive) | 0.241 (inactive) | 0.078 (inactive) | 0.014 (inactive) | -0.138 (inactive)
CUX1 isoform 3 (UniProt P39880) | -0.01 (inactive) | -0.045 (inactive) | 0.004 (inactive) | 0.076 (inactive) | 0.007 (inactive) | -0.116 (inactive) | 0.032 (inactive) | -0.025 (inactive) | -0.012 (inactive) | 0.007 (inactive)
CYP51A1 (UniProt Q16850) | 0.105 (inactive) | 0.024 (inactive) | 0.023 (inactive) | -0.036 (inactive) | -0.065 (inactive) | 0.447 (active) | 0 (inactive) | 0.089 (inactive) | 0.385 (active) | 0.045 (inactive)
CSNK1E (UniProt P49674) | -0.026 (inactive) | 0.103 (inactive) | 0.004 (inactive) | 0.135 (inactive) | -0.016 (inactive) | -0.134 (inactive) | -0.065 (inactive) | 0.003 (inactive) | -0.024 (inactive) | -0.061 (inactive)
DICER1 (UniProt Q9UPY3) | -0.02 (inactive) | -0.071 (inactive) | -0.075 (inactive) | -0.075 (inactive) | -0.05 (inactive) | 0.02 (inactive) | 0.035 (inactive) | 0.039 (inactive) | -0.11 (inactive) | 0.084 (inactive)
CHEK2 (UniProt O96017) | 0.08 (inactive) | -0.012 (inactive) | 0.069 (inactive) | -0.011 (inactive) | 0.002 (inactive) | -0.019 (inactive) | 0.039 (inactive) | 0.018 (inactive) | -0.046 (inactive) | -0.008 (inactive)
DHFR (UniProt P00374) | -0.012 (inactive) | -0.069 (inactive) | -0.054 (inactive) | 0.04 (inactive) | -0.015 (inactive) | -0.099 (inactive) | 0.022 (inactive) | 0.011 (inactive) | -0.047 (inactive) | -0.077 (inactive)
COPS9 (UniProt Q8WXC6) | 0.148 (inactive) |  |  |  |  |  |  |  |  | 
DENND4A isoform 2 (UniProt Q7Z401) | -0.034 (inactive) | 0.001 (inactive) | -0.038 (inactive) | -0.206 (inactive) | -0.067 (inactive) | 0.045 (inactive) | -0.027 (inactive) | -0.009 (inactive) | -0.064 (inactive) | 0.203 (inactive)
